Test systems include NCI-H23 lung; NCI-H226 lung; NCI-H322M lung; HOP-62 NSCLC; NCI-H460 lung; HOP-92 NSCLC; NCI-H522 lung; A549/ATCC NSCLC; 786-0 renal; DU-145 prostate; K-562 leukemia; MALME-3M melanoma; MDA-MB-231 breast; SF-268 CNS; SF-295 CNS; SF-539 CNS; UACC-257 melanoma; M14 melanoma; COLO 205 colon; RXF 393 renal.
Common to all, as to assay: NCI-60 one-dose screen, 48 h (100 = growth as untreated, 0 = no growth, -100 = all killed)
Common to all, as to conditions: 10 µM unless noted

Compounds without any hit were thinned out: in the full panel of roughly 83,000, 20% have a hit.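 Method: cells in 96-well plates; compound added at one concentration; 48 h incubation; percent growth measured; values under 10 scored active.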 A number with no mark means an inactive call. The source made the active and inactive calls.

Take `NS(=O)(=O)c1cccc(NC(=O)C(=O)C2C(=O)Nc3ccccc32)c1` (stereo not drawn): the growth with NCI-H23 lung is 95.3%; in the experiment with NCI-H226 lung it was 95.9%; in the experiment with NCI-H322M lung, 121%; in the experiment on HOP-62 NSCLC, 90.2%; in the experiment on NCI-H460 lung it was 106%; in the experiment on HOP-92 NSCLC, 74.6%. Besides, the growth in the experiment on NCI-H522 lung was 102%; in the experiment with A549/ATCC NSCLC, 103%; with 786-0 renal, 114%; with DU-145 prostate, 107%; in the experiment on K-562 leukemia it was 109%; with MALME-3M melanoma it was 102%. Besides, the growth was 95.7% in the experiment with MDA-MB-231 breast; 105% with SF-268 CNS; 94.2% in the experiment with SF-295 CNS; 101% in the experiment on SF-539 CNS; 100% in the experiment on UACC-257 melanoma; 99.1% in the experiment on M14 melanoma.

`Cc1nc2sc(C(=O)Nc3ccccc3)c(N)c2cc1C(=O)c1ccc(C(F)(F)F)cc1`: the growth in the experiment on NCI-H23 lung was 93.5%; with NCI-H226 lung, 99.6%; with NCI-H322M lung, 102%; with HOP-62 NSCLC, 91.1%; in the experiment with NCI-H460 lung, 70.2%; in the experiment on HOP-92 NSCLC, 116%. The growth in the experiment on NCI-H522 lung was 89.1%; in the experiment with A549/ATCC NSCLC it was 42.8%; in the experiment on 786-0 renal, 95.3%; in the experiment on DU-145 prostate, 106%; in the experiment on K-562 leukemia it was 101%; in the experiment with MALME-3M melanoma it was 101%. Besides, the growth in the experiment on MDA-MB-231 breast was 101%; in the experiment on SF-268 CNS, 101%; in the experiment on SF-295 CNS it was 94.2%; in the experiment on SF-539 CNS, 93.5%; in the experiment with UACC-257 melanoma, 101%; in the experiment with M14 melanoma, 93.4%.

Regarding `CNC(=O)Nc1ccc(-c2nc(N3CCOCC3)nc3c2cnn3C2CCOCC2)cc1`, the growth is 17.5% with NCI-H23 lung; -12.4% (active) with NCI-H226 lung; -9.52% (active) in the experiment with NCI-H322M lung; -11% (active) in the experiment with HOP-62 NSCLC; 11.8% in the experiment with NCI-H460 lung; -27.6% (active) in the experiment with HOP-92 NSCLC. The growth in the experiment with NCI-H522 lung was -0.372% (active); with A549/ATCC NSCLC, -1.33% (active); in the experiment with COLO 205 colon, 5.84% (active); in the experiment with DU-145 prostate, 9.63% (active); in the experiment on K-562 leukemia it was 20.1%; with MALME-3M melanoma, -37.6% (active). Also, the growth is 5.07% (active) with MDA-MB-231 breast; -35.3% (active) in the experiment with RXF 393 renal; 15.7% with SF-268 CNS; -45% (active) in the experiment with SF-295 CNS; -24.4% (active) in the experiment on SF-539 CNS; -24.9% (active) in the experiment with UACC-257 melanoma. In the experiment with M14 melanoma, the growth is -12.1% (active).

For the compound `FC(F)(F)Oc1cccc(-c2cc(NCCCCCCNc3cc(-c4cccc(OC(F)(F)F)c4)nc4ccc(N5CCCC5)cc34)c3cc(N4CCCC4)ccc3n2)c1`, the growth in the experiment on NCI-H23 lung was -19.9% (active); in the experiment on NCI-H226 lung, 68.5%; in the experiment with NCI-H322M lung it was -79.3% (active); with HOP-62 NSCLC it was -14% (active); in the experiment with NCI-H460 lung, -52.1% (active); in the experiment with HOP-92 NSCLC, -23.9% (active). Moreover, the growth with NCI-H522 lung was -49.5% (active); with A549/ATCC NSCLC, -75% (active); in the experiment with 786-0 renal, -83.4% (active); in the experiment on DU-145 prostate, -5.9% (active); in the experiment with K-562 leukemia, -48.7% (active); with MALME-3M melanoma, -96.2% (active). For the same compound, the growth was -91.5% (active) in the experiment with MDA-MB-231 breast; -65.5% (active) in the experiment with SF-268 CNS; 34.1% in the experiment on SF-295 CNS; 8.48% (active) in the experiment on SF-539 CNS; -9.02% (active) with UACC-257 melanoma; -84% (active) in the experiment with M14 melanoma.

Take `CN1CCN(C(=O)[C@]2(C)CC[C@]3(C)CC[C@]4(C)C(=CC(=O)[C@@H]5[C@@]6(C)CCC(=O)NC(C)(C)[C@@H]6CC[C@]54C)[C@@H]3C2)CC1`: the growth with NCI-H23 lung was 100%; with NCI-H226 lung, 91.8%; in the experiment with NCI-H322M lung, 107%; with HOP-62 NSCLC, 89.2%; with NCI-H460 lung it was 102%; in the experiment on HOP-92 NSCLC, 64.7%. The growth in the experiment on NCI-H522 lung was 90.6%; with A549/ATCC NSCLC, 94.4%; with 786-0 renal it was 93.5%; with DU-145 prostate it was 97.6%; with MALME-3M melanoma, 95.9%; in the experiment on MDA-MB-231 breast, 107%. Further, the growth with SF-268 CNS is 94.3%; in the experiment on SF-295 CNS it was 98.3%; with SF-539 CNS, 92%; with UACC-257 melanoma, 103%; with M14 melanoma it was 105%.

On to `C(=N\Nc1ncc(-c2cc3cc4c(cc3o2)OCO4)s1)/c1c[nH]c2ccccc12`, for which the growth in the experiment on NCI-H23 lung was -25.8% (active); with NCI-H226 lung, -56.3% (active); in the experiment with NCI-H322M lung it was 26.7%; in the experiment on HOP-62 NSCLC, -18.4% (active); in the experiment on NCI-H460 lung, -27.2% (active); in the experiment on HOP-92 NSCLC, -0.218% (active). The growth with NCI-H522 lung was -42.2% (active); with A549/ATCC NSCLC, -38.6% (active); in the experiment with 786-0 renal, -40% (active); in the experiment with DU-145 prostate it was -41.3% (active); in the experiment on K-562 leukemia, 4.08% (active); in the experiment with MALME-3M melanoma, -45.6% (active). The growth was -27% (active) with MDA-MB-231 breast; -34.6% (active) in the experiment on SF-268 CNS; -41.1% (active) in the experiment with SF-295 CNS; -80% (active) with SF-539 CNS; 3.52% (active) in the experiment on UACC-257 melanoma; 16.6% in the experiment with M14 melanoma.

Values taken from PubChem BioAssay (NCI).
